Experimental data as given in PubChem BioAssay AID1159580 (chemical genetic matrix, 2015).
Hit rate of the full screen: of about 5,500 compounds, about 2,000 (36%) were called active. Roughly 18% stayed inconclusive and do not appear here. Rule as the data show it: active = normalized growth mostly below about 0.91 (no sharp cut-off); inconclusive = no clear call, values can overlap the other calls; inactive = mostly above about 0.92. The list shows a part of the results.

Test: chemical genetic growth profiling, strain panel (AID 1159580);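 also: tested at 20 µM; growth read once vehicle control cultures reached saturation at 30 °C; 1 = growth at the plate median or of vehicle wells; lower values mean less growth of the strain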
Conditions: growth OD

Measured: normalized growth

CCC[C@H](N[C@@H](C)C(=O)N1[C@H](C(=O)O)C[C@@H]2CCCC[C@@H]21)C(=O)OCC
inactive: S. cerevisiae deletion strains, locus YJR075W, strain HOC1, stronger effect = lower value 1.02 | S. cerevisiae deletion strains, locus YKL009W, strain mrt4, stronger effect = lower value 1.02 | S. cerevisiae deletion strains, locus YKL068W, stronger effect = lower value 1.03 | S. cerevisiae deletion strains, locus YKL085W, strain MDH1 (second series), stronger effect = lower value 1.01 | S. cerevisiae deletion strains, locus YKL085W, strain MDH1, stronger effect = lower value 1.01 | S. cerevisiae deletion strains, locus YKL160W, strain elf1, stronger effect = lower value 1.02 | S. cerevisiae deletion strains, locus YKL190W, strain CNB1, stronger effect = lower value 1.02 | S. cerevisiae deletion strains, locus YKR001C, strain vps1, stronger effect = lower value 1.03 | S. cerevisiae deletion strains, locus YKR026C, strain gcn3, stronger effect = lower value 1.02 | S. cerevisiae deletion strains, locus YKR091W, strain srl3, stronger effect = lower value 1.02 | S. cerevisiae deletion strains, locus YLL001W, strain dnm1, stronger effect = lower value 1.02 | S. cerevisiae deletion strains, locus YLL026W, stronger effect = lower value 1.01 | S. cerevisiae deletion strains, locus YLL041C, strain sdh2, stronger effect = lower value 1.01 | S. cerevisiae deletion strains, locus YLR027C, strain aat2, stronger effect = lower value 1.01 | S. cerevisiae deletion strains, locus YLR039C, strain RIC1, stronger effect = lower value 1.03 | S. cerevisiae deletion strains, locus YLR058C, strain SHM2, stronger effect = lower value 1.01 | S. cerevisiae deletion strains, locus YLR102C, strain apc9, stronger effect = lower value 1.02 | S. cerevisiae deletion strains, locus YLR113W, strain HOG1, stronger effect = lower value 0.988 | S. cerevisiae deletion strains, locus YLR221C, strain rsa3, stronger effect = lower value 1.01 | S. cerevisiae deletion strains, locus YLR258W, strain gsy2, stronger effect = lower value 1.02 | S. cerevisiae deletion strains, locus YLR262C, strain YPT6 (second series), stronger effect = lower value 1.03 | S. cerevisiae deletion strains, locus YLR262C, strain YPT6, stronger effect = lower value 1.04 | S. cerevisiae deletion strains, locus YLR268W, strain sec22, stronger effect = lower value 1.02 | S. cerevisiae deletion strains, locus YLR320W, strain mms22, stronger effect = lower value 1.01 | S. cerevisiae deletion strains, locus YLR330W, strain CHS5, stronger effect = lower value 1.01 | S. cerevisiae deletion strains, locus YLR342W, strain FKS1 (second series), stronger effect = lower value 1.02 | S. cerevisiae deletion strains, locus YLR342W, strain FKS1, stronger effect = lower value 1.03 | S. cerevisiae deletion strains, locus YLR357W, strain rsc2, stronger effect = lower value 0.998 | S. cerevisiae deletion strains, locus YLR370C, strain arc18, stronger effect = lower value 1.01 | S. cerevisiae deletion strains, locus YLR371W, strain rom2, stronger effect = lower value 1.01 | S. cerevisiae deletion strains, locus YLR384C, strain iki3, stronger effect = lower value 1.01 | S. cerevisiae deletion strains, locus YLR418C, strain cdc73, stronger effect = lower value 1.01 | S. cerevisiae deletion strains, locus YML016C, strain PPZ1, stronger effect = lower value 1.01 | S. cerevisiae deletion strains, locus YML032C, strain rad52, stronger effect = lower value 1.02 | S. cerevisiae deletion strains, locus YML120C, strain ndi1, stronger effect = lower value 1.02 | S. cerevisiae deletion strains, locus YML124C, strain tub3, stronger effect = lower value 1.02 | S. cerevisiae deletion strains, locus YMR058W, strain fet3, stronger effect = lower value 1.02 | S. cerevisiae deletion strains, locus YMR078C, strain ctf18, stronger effect = lower value 1.03 | S. cerevisiae deletion strains, locus YMR125W, strain sto1, stronger effect = lower value 0.994 | S. cerevisiae deletion strains, locus YMR129W, stronger effect = lower value 1.02 | S. cerevisiae deletion strains, locus YMR205C, strain PFK2, stronger effect = lower value 1.02 | S. cerevisiae deletion strains, locus YMR223W, strain ubp8, stronger effect = lower value 1.03 | S. cerevisiae deletion strains, locus YMR231W, strain pep5, stronger effect = lower value 1.02 | S. cerevisiae deletion strains, locus YMR263W, strain SAP30, stronger effect = lower value 1.01 | S. cerevisiae deletion strains, locus YMR307W, strain GAS1, stronger effect = lower value 0.976 | S. cerevisiae deletion strains, locus YNL067W, strain RPL9B, stronger effect = lower value 1.01 | S. cerevisiae deletion strains, locus YNL071W, strain lat1, stronger effect = lower value 1.01 | S. cerevisiae deletion strains, locus YNL128W, strain TEP1, stronger effect = lower value 1.01 | S. cerevisiae deletion strains, locus YNL153C, strain GIM3, stronger effect = lower value 1 | S. cerevisiae deletion strains, locus YNL183C, strain NPR1, stronger effect = lower value 0.963 | S. cerevisiae deletion strains, locus YNL209W, strain ssb2, stronger effect = lower value 1.01 | S. cerevisiae deletion strains, locus YNL233W, strain BNI4, stronger effect = lower value 0.996 | S. cerevisiae deletion strains, locus YNL248C, strain rpa49, stronger effect = lower value 1.01 | S. cerevisiae deletion strains, locus YNL250W, strain rad50, stronger effect = lower value 1.02 | S. cerevisiae deletion strains, locus YNL271C, strain bni1, stronger effect = lower value 1.02 | S. cerevisiae deletion strains, locus YNL298W, strain CLA4, stronger effect = lower value 1.01 | S. cerevisiae deletion strains, locus YNL307C, strain MCK1, stronger effect = lower value 1.03 | S. cerevisiae deletion strains, locus YNL322C, strain KRE1 (second series), stronger effect = lower value 1.02 | S. cerevisiae deletion strains, locus YNL322C, strain KRE1, stronger effect = lower value 1.01 | S. cerevisiae deletion strains, locus YNR049C, strain mso1, stronger effect = lower value 1.02 | S. cerevisiae deletion strains, locus YNR052C, strain pop2, stronger effect = lower value 1.02 | S. cerevisiae deletion strains, locus YOL006C, strain TOP1, stronger effect = lower value 1.04 | S. cerevisiae deletion strains, locus YOL012C, strain htz1 0.981 | S. cerevisiae deletion strains, locus YOL147C, strain pex11, stronger effect = lower value 1.02 | S. cerevisiae deletion strains, locus YOR001W, strain rrp6, stronger effect = lower value 1.03 | S. cerevisiae deletion strains, locus YOR061W, strain CKA2, stronger effect = lower value 1.01 | S. cerevisiae deletion strains, locus YOR069W, strain VPS5, stronger effect = lower value 1 | S. cerevisiae deletion strains, locus YOR070C, strain gyp1, stronger effect = lower value 1.02 | S. cerevisiae deletion strains, locus YOR080W, strain dia2, stronger effect = lower value 1.03 | S. cerevisiae deletion strains, locus YOR083W, strain WHI5, stronger effect = lower value 1.02 | S. cerevisiae deletion strains, locus YOR106W, strain vam3, stronger effect = lower value 1.04 | S. cerevisiae deletion strains, locus YOR136W, strain idh2, stronger effect = lower value 1.02 | S. cerevisiae deletion strains, locus YOR144C, strain elg1, stronger effect = lower value 1.02 | S. cerevisiae deletion strains, locus YOR184W, strain ser1, stronger effect = lower value 1.03 | S. cerevisiae deletion strains, locus YOR231W, strain MKK1, stronger effect = lower value 0.999 | S. cerevisiae deletion strains, locus YOR265W, strain rbl2, stronger effect = lower value 1.01 | S. cerevisiae deletion strains, locus YOR270C, strain vph1, stronger effect = lower value 1.05 | S. cerevisiae deletion strains, locus YOR290C, strain snf2, stronger effect = lower value 1 | S. cerevisiae deletion strains, locus YOR316C, strain cot1, stronger effect = lower value 1.02 | S. cerevisiae deletion strains, locus YPL051W, strain arl3, stronger effect = lower value 1.02 | S. cerevisiae deletion strains, locus YPL055C, strain LGE1, stronger effect = lower value 1.01 | S. cerevisiae deletion strains, locus YPL078C, strain atp4, stronger effect = lower value 1.03 | S. cerevisiae deletion strains, locus YPL106C, strain sse1, stronger effect = lower value 1.02 | S. cerevisiae deletion strains, locus YPL240C, strain hsp82, stronger effect = lower value 1.02 | S. cerevisiae deletion strains, locus YPL241C, strain CIN2, stronger effect = lower value 1.03 | S. cerevisiae deletion strains, locus YPL256C, strain CLN2, stronger effect = lower value 1 | S. cerevisiae deletion strains, locus YPR119W, strain clb2, stronger effect = lower value 1.03 | S. cerevisiae deletion strains, locus YPR141C, strain kar3, stronger effect = lower value 1.02 | S. cerevisiae deletion strains, locus YPR163C, strain tif3, stronger effect = lower value 1.02 | S. cerevisiae deletion strains, locus YPR167C, strain met16, stronger effect = lower value 1.01 | S. cerevisiae deletion strains, strain wtn01, stronger effect = lower value 1.01 | S. cerevisiae strains, strain wild type, stronger effect = lower value 1.01
